The structures appear in SMILES notation. Hit rate of the full screen: of about 65,000 compounds, about 2,100 (3.2%) showed an effect of 50% or more. The median lay at about -52%. The list comes from a sample in which strong results are over-represented; it also holds similar structures and randomly drawn compounds.

For this assay, the system named is Plasmodium falciparum. Nature of the assay: Screen against P. falciparum Asexual Blood Stage (ABS), at 5uM. It counts as functional, Dd2. The settings on record: tested at 5 uM.
As to `CCNC(=O)NC(=O)CNC1(c2noc(C)n2)CCCCC1`, the INHIBITION was -46.9%.
With `CCc1cc(CN(Cc2cccnc2)C2CN3CCC2CC3)on1` (stereo not drawn), the INHIBITION stood at 3.06%.
On to `CN(C)CC(=O)N1C[C@H]2CCC[C@@]2(COc2ccccn2)C1`, for which the INHIBITION was 84.9%.
With `COc1ccc(N2CCCC3(C2)CN(c2nncs2)CCO3)cc1` (stereo not drawn), the INHIBITION is listed as 88%.
Regarding `CC1CN(CC2CCCC2)CCN1c1ccc2nncn2n1` (stereo not drawn), the INHIBITION is given as 70.4%.
`Cc1cc(CN2C[C@@H]3CN(C(=O)c4ccsc4)CCO[C@@H]3C2)no1`: the INHIBITION was -12.1%.
For `O=S(=O)(C1CC1)N1CCC2(CCCN(Cc3ccccn3)C2)C1` (stereo not drawn) the value was 12.2%; for `CN1CCC(N2CCN3C(=O)NC[C@H]3C2)CC1`, -11%.
Consider `CC(=O)N(c1ccc(F)cc1)c1nc(CN2CCCC2C(C)C)cs1` (stereo not drawn), for which the INHIBITION is on record as 90.3%.
Consider `CN(Cc1ccco1)[C@@H]1CN(Cc2ccsc2)C[C@@H]2CCCO[C@@H]21`, for which the INHIBITION amounted to 76%.
For the compound `COc1ccc(CN2C[C@@H]3COC[C@@H](N4CCN(C)CC4)[C@@H]3C2)cc1`, the INHIBITION came out at 73.9%.
Turning to `Cc1cc(CN2C[C@@H]3CC[C@H]2CN(Cc2[nH]cnc2C)C3)on1`, the INHIBITION is recorded as -63.7%.
In the case of `O=C(c1scc2c1OCCO2)N1CCOC(CCc2ccccc2)C1` (stereo not drawn), the INHIBITION worked out at 88.7%.
As to `Cc1ccc2c(c1)C(NC1CC1)CC21CCNCC1` (stereo not drawn), the INHIBITION is 83.2%.
To `CCc1cc(N2CCNCC2)n2nc(C)c(C)c2n1` belongs -115%; to `CCO[C@H]1CN(CC2CC2)[C@@H]2CCCO[C@H]12`, -82.9%; to `OCCN1CC2(CCN(c3ccccc3)C2)C1`, 62.8%.
`CN(C)C(=O)CN1CCO[C@H]2CN(c3ccccn3)C[C@H]21`: the INHIBITION was -57.3%.
Turning to `Cn1cc(CN2CCC3(CC2)C(=O)Nc2ccccc23)cn1`, the INHIBITION is reported as -74.2%.
`CC(O)CN1CCC(CNCc2cccc(Br)c2)CC1` (stereo not drawn): the INHIBITION came out at 87.8%.
For `CCS(=O)(=O)N1CCc2c(COCCN(C)C)cncc2C1` the value was -62.2%; for `CO[C@H]1CCN(S(=O)(=O)N(C)C)[C@@H]2CN(Cc3cccnc3)C[C@H]12`, -7.26%; for `Cc1ccc(N2CCO[C@H]3CN(Cc4nccs4)C[C@H]32)nn1`, -168%.
As to `O=C(c1ccnc(-n2cnnc2)c1)N1CCCC2(CCNC2)C1` (stereo not drawn), the INHIBITION is reported as -120%.
To `NC1CCc2nc(-c3cccnc3)nc(Nc3ccc(F)cc3)c2C1` (stereo not drawn) belongs 87.1%; to `Clc1ccccc1CNC(Cn1cncn1)c1ccccc1` (stereo not drawn), -8.41%.
Turning to `O=C(CCN1CCCC(CO)(CC2CC2)C1)NCc1cccc(Cl)c1` (stereo not drawn), the INHIBITION is given as 80%.
With `CC(O)c1cccc(Nc2nc(NCCO)c3ccccc3n2)c1` (stereo not drawn), the INHIBITION is listed as 89.4%.
For `CS(=O)(=O)N1CCN(CC2CC2)c2ncccc2C1`, the INHIBITION is -25.9%.
On to `Cc1cccc(CN2CCOCC3(CCN(C4CCOCC4)C3)C2)c1` (stereo not drawn), for which the INHIBITION is on record as 78.6%.
For the compound `Cc1noc(C)c1CN1CC[C@H]2OCC[C@@]2(C(=O)N(C)C)C1`, the INHIBITION is -41.2%.
As to `CC(C)CN1CCC2(CC1)CN(C(=O)C(C)C)C2`, the INHIBITION was -69.1%.
In the case of `Cc1noc([C@]23COC[C@H]2CN(Cc2cc(C)on2)C3)n1`, the INHIBITION is -5.88%.
With `CCS(=O)(=O)N1CCN(CCOC)c2ncccc2C1`, the INHIBITION is reported as -58.7%.
For the compound `Clc1ccc(-n2nnnc2C2(NCc3ccco3)CCCCC2)cc1`, the INHIBITION worked out at 5.42%.
On to `CN1CCN(S(=O)(=O)c2ccccc2)Cc2cccnc21`, for which the INHIBITION is reported as -41.3%.
As for `O=C1[C@@H]2CCN(C3CCC3)C[C@@H]2OCCN1Cc1ccncc1`, the INHIBITION worked out at -35.3%.
With `CC[C@H](N)Cn1nc(-c2cccs2)oc1=O`, the INHIBITION is -186%.
Turning to `CCn1ccnc1CN1CCCN(C(=O)Cc2ccc(C)s2)CC1`, the INHIBITION is recorded as -75.1%.
`O=C1NC2(CCc3ccccc31)CCN(Cc1cccnc1)C2` (stereo not drawn): the INHIBITION is reported as -111%.
In the case of `CCc1cccnc1NCc1cnc(N2CCOCC2)nc1`, the INHIBITION was -53.7%.
Turning to `CNCc1cn(C[C@H]2C[C@@H]3CCN2C[C@@H]3C(=O)NC2CCCCC2)nn1`, the INHIBITION is reported as -152%.
In the case of `NCC1Cc2cccc(-c3ccc(O)c(F)c3)c2O1` (stereo not drawn), the INHIBITION stood at 82.9%.
For `COc1ccc(Cl)cc1CC(=O)N1CCN(CC(C)(C)O)CC1`, the INHIBITION is -155%.
For `COc1ccc(Cl)cc1CNCCCn1ccnc1`, the INHIBITION is reported as 82.3%.
For `c1cncc(N2CC[C@@H]3CN(CC4CC4)C[C@@H]3C2)c1`, the INHIBITION is on record as 6.94%.
On to `NCC1CCCN(c2nc(-c3ccccc3)nc3c2CCNCC3)C1` (stereo not drawn), for which the INHIBITION worked out at 85.9%.
For `Cc1ccc(CN2CCO[C@H]3[C@H](OCc4cccnc4)CC[C@@H]32)o1` the value was -70.3%.
Turning to `CC(C)c1nccc([C@@H]2C[C@@H]3CCN(Cc4ccoc4)C[C@H]3O2)n1`, the INHIBITION is on record as -35%.
To `O=S(=O)(c1cccnc1)N1C[C@@H]2COC[C@]2(CN2CCOCC2)C1` belongs -111%; to `Cc1c(C2SCC(=O)Nc3c2c(O)nn3C2CCCCC2)cnn1C` (stereo not drawn), -53.5%; to `c1ccc(OCC2C[C@@H]3[C@@H](C2)OCCN3Cc2ccoc2)nc1` (stereo partly drawn), 12%.
On to `Cc1nn(-c2ccc(C(=O)O)cc2)c2c1C(c1cccs1)SCC(=O)N2` (stereo not drawn), for which the INHIBITION is reported as -57.4%.
For `O=C(N[C@H]1COC[C@@H]1N1CCCC1)c1csc(Cc2ccccc2)n1` the value was -21.2%; for `Clc1cccc2c3c([nH]c12)CCN(Cc1cc2n(n1)CCCNC2)C3`, 89.7%.
Consider `Cn1cc(CNC2CC3(CCN(CC4CC4)CC3)c3ccccc32)cn1` (stereo not drawn), for which the INHIBITION was 87.6%.
Turning to `Cc1cccnc1CC(C)NC1CCSCC1` (stereo not drawn), the INHIBITION came out at 23.6%.
As for `CCN1CCN(c2ccc(C(=O)NCCOC)cc2F)CC1`, the INHIBITION was -56%.
With `Cc1cc(N(C)C)nc(C2CCCNC2)n1` (stereo not drawn), the INHIBITION is given as -54.7%.
Turning to `COCCN1CCC2(COCc3cnc(N4CCOCC4)nc32)C1` (stereo not drawn), the INHIBITION is -18.1%.
In the case of `O=C(c1ccc(C2CCCN2)s1)N1CCN2CCC1CC2` (stereo not drawn), the INHIBITION was -75.7%.
For `Cc1cccc(CN2CC[C@@H]3[C@@H]2CCN3Cc2cccs2)n1`, the INHIBITION was found to be 29.9%.
`c1ccc(-c2cc(CN3C[C@H]4CC[C@@H](C3)N(CC3CCC3)C4)on2)cc1`: the INHIBITION turned out to be 88.4%.

These data come from ChEMBL document CHEMBL4513216, “Probing the Open Global Health Chemical Diversity Library for Multistage-Active Starting Points for Next-Generation Antimalarials” (ACS Infect Dis, 2020).
